Measurements: PubChem BioAssay (NCI)
About 79,000 compounds went through this panel and 15% of them were active in at least one assay; those are over-represented in the sample as a whole. Values without a mark were called inactive. Calls of active or inactive are those of the source. Cut-off read from the data, not from the text of the source: active = growth inhibition above about 70%; inactive = the rest.

Key:
[1] = NCI Yeast Anticancer Drug Screen. Data for the rad52 strain (AID 147);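 note: 0% = growth of vehicle-treated control cultures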; conditions: S. cerevisiae rad52 mutant growth inhibition, hits give high values
In short: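 Measured: yeast growth inhibition. System: strain with a defined DNA damage repair alteration. Reference: vehicle-treated control cultures.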

[2] = NCI Yeast Anticancer Drug Screen. Data for the wt1 strain (AID 149);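 note: 0% = growth of vehicle-treated wt1 cultures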; conditions: S. cerevisiae wt1 strain (SPY 50644) growth inhibition, hits give high values
In short: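 wt1 strain grown with compound or vehicle; inhibition taken from the growth difference.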

[3] = NCI Yeast Anticancer Drug Screen. Data for the rad50EPP+ strain (AID 151);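 note: 0% = growth of vehicle-treated control cultures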; conditions: S. cerevisiae rad50 mutant strain, hits give high values
In short: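 One strain with a rad50 alteration (rad50EPP+) was compound-treated, its growth then compared to that of vehicle controls.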

[4] = NCI Yeast Anticancer Drug Screen. Data for the mgt1 strain (AID 153); conditions: S. cerevisiae mgt1 mutant growth inhibition, hits give high values
In short: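 After exposure of the mgt1 yeast mutant to compound, growth was measured and reported as inhibition compared with vehicle controls.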

[5] = NCI Yeast Anticancer Drug Screen. Data for the rad50 strain (AID 155);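 note: 0% = growth of vehicle-only cultures of the same strain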; conditions: S. cerevisiae rad50 strain growth inhibition, hits give high values
In short: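 DNA repair mutant yeast, compound exposure, growth read-out; inhibition is taken relative to vehicle.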

[6] = NCI Yeast Anticancer Drug Screen. Data for the mec2-1 strain (AID 157); conditions: S. cerevisiae mec2-1 strain, hits give high values
In short: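 Test agents were screened against the mec2-1 yeast strain, with defined DNA repair or cell cycle alteration. Growth was scored as inhibition against vehicle-only controls.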

[7] = NCI Yeast Anticancer Drug Screen. Data for the rad14 strain (AID 159);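 note: 0% = growth of vehicle-treated control cultures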; conditions: S. cerevisiae rad14 strain growth inhibition, hits give high values
In short: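 DNA repair-defective yeast, compound-exposed; % growth inhibition derived by comparison with vehicle-treated controls.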

[8] = NCI Yeast Anticancer Drug Screen. Data for the sgs1 mgt1 strain (AID 161);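 note: 0% = growth of cultures given vehicle only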; conditions: S. cerevisiae sgs1 mgt1 strain, hits give high values
In short: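 Test agents were incubated with a DNA-repair-mutant yeast strain. Growth was then read and compared against vehicle-treated controls.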

[9] = NCI Yeast Anticancer Drug Screen. Data for the CLN2oe strain (AID 163);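 note: 0% = growth of vehicle-only control cultures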; conditions: S. cerevisiae CLN2oe strain, hits give high values
In short: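 Here, growth inhibition in a cell-cycle-altered yeast strain after compound exposure was quantified against vehicle control growth.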

[10] = NCI Yeast Anticancer Drug Screen. Data for the cln2 rad14 strain (AID 165);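 note: 0% = growth equal to vehicle treated cultures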; conditions: S. cerevisiae cln2 rad14 strain, hits give high values
In short: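 Growth of compound-exposed yeast (cln2 rad14 genotype) measured and expressed as inhibition relative to vehicle.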

[11] = NCI Yeast Anticancer Drug Screen. Data for the bub3 strain (AID 167); conditions: S. cerevisiae bub3 mutant strain, hits give high values
In short: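 In this screen, a yeast mutant lacking normal mitotic checkpoint function is challenged with compound. Relative growth versus vehicle gives the inhibition value.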

[12] = NCI Yeast Anticancer Drug Screen. Data for the wt2 strain (AID 169);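 note: 0% = growth of vehicle-treated yeast cultures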; conditions: S. cerevisiae wt2 strain growth inhibition, hits give high values
In short: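 Genetically defined yeast strains from a DNA-repair/cell-cycle panel were used. Compound-exposed yeast growth was measured, and the inhibition was calculated relative to vehicle treatment.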

[13] = NCI Yeast Anticancer Drug Screen. Data for the mlh1 strain (AID 171);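 note: 0% = growth of vehicle-treated control cultures of the same strain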; conditions: S. cerevisiae mlh1 strain growth inhibition, hits give high values
In short: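 Here the genetically defined yeast mutant is grown with each compound, and the extent to which its growth falls below that of vehicle-exposed cells is reported.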

[14] = NCI Yeast Anticancer Drug Screen. Data for the mlh1 rad18 strain (AID 175); conditions: S. cerevisiae mlh1 rad18 strain growth inhibition, hits give high values
In short: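 In this whole-cell yeast screen, a strain with altered DNA damage repair is challenged with compound, and its growth is measured against matched vehicle-treated controls.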

[15] = NCI Yeast Anticancer Drug Screen. Data for the rad18 strain (AID 177); conditions: S. cerevisiae rad18 mutant growth inhibition, hits give high values
In short: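 Screen uses a yeast strain with a defined lesion in DNA damage repair; compound effect is read as loss of growth compared to untreated vehicle cultures.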

[16] = at 5.0 µM (retest, dose inferred, filed as 0.5)
[17] = at 50.0 µM (retest, dose inferred, filed as 5.0)

N#CC1=C(N)N(/N=C/c2ccccc2)C(c2ccccc2)C1(C#N)C#N (stereo not drawn)
growth inhibition ([1]; at 1.2 µM): 15% | growth inhibition ([1]; at 3.7 µM): 41% | growth inhibition ([1]; at 11.0 µM): 78% (active) | growth inhibition ([1]; at 33.0 µM): 90% (active) | growth inhibition ([1]; at 100.0 µM): 84% (active) | growth inhibition ([2]; at 1.2 µM): 12% | growth inhibition ([2]; at 3.7 µM): 12% | growth inhibition ([2]; at 11.0 µM): 10% | growth inhibition ([2]; at 33.0 µM): 55% | growth inhibition ([2]; at 100.0 µM): 58% | growth inhibition ([3]; at 1.2 µM): 20% | growth inhibition ([3]; at 3.7 µM): 14% | growth inhibition ([3]; at 11.0 µM): 8% | growth inhibition ([3]; at 33.0 µM): 23% | growth inhibition ([3]; at 100.0 µM): 5% | growth inhibition ([4]; at 1.2 µM): 8% | growth inhibition ([4]; at 3.7 µM): 33% | growth inhibition ([4]; at 11.0 µM): 84% (active) | growth inhibition ([4]; at 33.0 µM): 96% (active) | growth inhibition ([4]; at 100.0 µM): 95% (active) | growth inhibition ([5]; at 1.2 µM): 5% | growth inhibition ([5]; at 3.7 µM): 17% | growth inhibition [5, 16]: 16% | growth inhibition ([5]; at 11.0 µM): 66% | growth inhibition ([5]; at 33.0 µM): 90% (active) | growth inhibition [5, 17]: 83% (active) | growth inhibition ([5]; at 50.0 µM): 39.9% | growth inhibition ([5]; at 100.0 µM): 87% (active) | growth inhibition ([6]; at 1.2 µM): 9% | growth inhibition ([6]; at 3.7 µM): 31% | growth inhibition [6, 16]: 4% | growth inhibition ([6]; at 11.0 µM): 72% (active) | growth inhibition ([6]; at 33.0 µM): 91% (active) | growth inhibition [6, 17]: 87% (active) | growth inhibition ([6]; at 50.0 µM): 58.5% | growth inhibition ([6]; at 100.0 µM): 87% (active) | growth inhibition ([7]; at 1.2 µM): 4% | growth inhibition ([7]; at 3.7 µM): 19% | growth inhibition ([7]; at 11.0 µM): 45% | growth inhibition ([7]; at 33.0 µM): 89% (active) | growth inhibition ([7]; at 100.0 µM): 90% (active) | growth inhibition [8, 16]: 5% | growth inhibition [8, 17]: 76% (active) | growth inhibition ([8]; at 50.0 µM): 76.6% (active) | growth inhibition ([9]; at 1.2 µM): 25% | growth inhibition ([9]; at 3.7 µM): 40% | growth inhibition ([9]; at 11.0 µM): 64% | growth inhibition ([9]; at 33.0 µM): 88% (active) | growth inhibition ([9]; at 100.0 µM): 93% (active) | growth inhibition [10, 16]: -4% | growth inhibition [10, 17]: 46% | growth inhibition ([10]; at 50.0 µM): 45.7% | growth inhibition ([11]; at 1.2 µM): 9% | growth inhibition ([11]; at 3.7 µM): 21% | growth inhibition [11, 16]: 13% | growth inhibition ([11]; at 11.0 µM): 77% (active) | growth inhibition ([11]; at 33.0 µM): 93% (active) | growth inhibition [11, 17]: 88% (active) | growth inhibition ([11]; at 50.0 µM): 65.7% | growth inhibition ([11]; at 100.0 µM): 95% (active) | growth inhibition ([12]; at 1.2 µM): -9% | growth inhibition ([12]; at 3.7 µM): 51% | growth inhibition ([12]; at 11.0 µM): 94% (active) | growth inhibition ([12]; at 33.0 µM): 86% (active) | growth inhibition ([12]; at 100.0 µM): 87% (active) | growth inhibition ([13]; at 1.2 µM): 13% | growth inhibition ([13]; at 3.7 µM): 27% | growth inhibition ([13]; at 11.0 µM): 79% (active) | growth inhibition ([13]; at 33.0 µM): 95% (active) | growth inhibition ([13]; at 100.0 µM): 93% (active) | growth inhibition [14, 16]: 14% | growth inhibition [14, 17]: 89% (active) | growth inhibition ([14]; at 50.0 µM): 63.5% | growth inhibition ([15]; at 1.2 µM): 3% | growth inhibition ([15]; at 3.7 µM): 22% | growth inhibition ([15]; at 11.0 µM): 81% (active) | growth inhibition ([15]; at 33.0 µM): 89% (active) | growth inhibition ([15]; at 100.0 µM): 89% (active)
